Source: PubChem BioAssay
Shown are actives, neighbours in structure and some others; about 1.5% of the full set was active somewhere.
RTF Ca sens inh: cardiac RTF calcium desensitization. P19429+P45379. IANBD-labeled cardiac RTF, Ca2+ fluorescence. inhibition, % at 7.15 µM. 340,000 tested, 0.12% active. AID 493244;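 active = inhibition above the mean inhibition of all tested compounds plus 3 SD, cut at about 17% in these data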;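 also: assay run at fixed EC70 calcium of 1.6 mM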
IDE act: IDE (human) activation, cell-based. P14735. HEK cells, FAbeta-B cleavage, fluorescence polarization; 0% vehicle, 100% cell-free pure enzyme wells. activation, % at 5.96 µM. 340,000 tested, 0.073% active. AID 493087;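 active = activation above the mean of all tested compounds plus 3 SD, set per screening campaign, cut at about 17% in these data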
CRFBP-R2 agonist: CRF-BP/CRF-R2 complex agonism; 350,000 tested, 0.46% active; HEK293 CRF-R2/CRF-BP, calcium dye fluorescence (FLIPR); percent of saturating CRF peptide response; activation, % at 13.2 µM;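 active = activation of at least 50%, plus an integration ratio under a set limit after plate pattern correction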;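 also: plate controls were neutral control wells without compound for no effect and CRF at EC100 for full effect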
IDE cell inh: inhibits human insulin-degrading enzyme in HEK cells; P14735; FAbetaB cleavage, fluorescence polarization; inhibition, % at 5.59 µM; 320,000 tested, 0.41% active;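 active = percent inhibition above the average of all tested compounds plus 3 SD, set per screening campaign, cut at about 16% in these data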;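 also: IDE supplied by intact live HEK cells; FP after avidin binding of uncleaved biotin substrate so inhibition keeps polarization high; 0% = DMSO wells and 100% = 60 µM reference IDE inhibitor Ii1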
RTF Ca sens act: increases calcium sensitivity of human cardiac regulated thin filaments. P19429+P45379. IANBD-labeled TnC RTF fluorescence at EC20 calcium; 0% EC20 calcium, 100% full calcium. activation, % at 7.2 µM. 340,000 tested, 0.24% active. AID 493008;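 active = activation above the mean over all tested compounds plus 3 SD, cut at about 30% in these data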;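 also: rise in fluorescence read as greater calcium sensitivity of cardiac thin filaments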
TPT1 inh: C. albicans TPT1 enzyme inhibition | recombinant caTPT1, FP RNA substrate dephosphorylation | 300,000 tested, 0.81% active | AID 1962 | inhibition, % at 5 µM;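 active = inhibition above the mean of all tested compounds plus 3 SD, set per screening campaign, cut at about 24% in these data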;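 also: plate controls were DMSO alone for no effect and ferristatin control at 100 nM for full effect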
caTPT1 confirm: confirmation of Candida albicans TPT1 inhibitors; shares compounds with TPT1 inh; recombinant caTPT1, fluorescence polarization, RNase T1 coupled; inhibition, % at 5 µM; 2,400 tested, 74% active;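 active = inhibition above the primary screen limit, the mean inhibition of all tested compounds plus 3 SD, cut at about 25% in these data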
RNase T1 counter: counter-screen for TPT1 inhibitors: inhibitors of Aspergillus oryzae RNase T1 | shares compounds with TPT1 inh | RNase T1 cleavage, fluorescence polarization, 1536-well | inhibition, % at 5 µM | 2,400 tested, 83% active;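 active = inhibition above the solvent-only control well mean plus 3 SD, limit set per screening run, cut at about 23% in these data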;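 also: plate controls were DMSO wells with enzyme for no effect and wells without RNase T1 for full effect; inhibitors block cleavage so intact labeled substrate keeps polarization high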
The depositor's hits bear a star; / = no result shown; ! = repeats disagree.

SMILES	RTF Ca sens inh	IDE act	CRFBP-R2 agonist	IDE cell inh	RTF Ca sens act	TPT1 inh	caTPT1 confirm	RNase T1 counter
CCOC(=O)C1CCCN(c2ccc([N+](=O)[O-])c3nonc23)C1 (centres undefined)	-481	-91	208*	/	393*	/	/	/
CCN(CC)c1ccc(/C=C2/C(=O)NC(=O)N(Cc3ccco3)C2=O)cc1	-8	-8	18	-1	6	48*	94*	107*
ON1C2CCCCC2N(O)C1c1ccccc1 (centres undefined)	-5	5	-1	6	-1	1	/	/
COc1ccc(CC2NCC(O)C2OC(C)=O)cc1 (centres undefined)	0	-5	3	/	2	/	/	/
COc1ccccc1CCNC1C2CC3CC(C2)CC1C3 (centres undefined)	3	5	-1	-4	6	1	/	/
CN(C)[C@@H]1C(=O)C(C(N)=O)=C(O)[C@@]2(O)C(=O)C3=C(O)c4c(O)cccc4[C@@](C)(O)[C@H]3[C@H](O)[C@@H]12	20*!	-1	1	-1	-18	-24	/	/
O[C@@H]1CCCC[C@H]1N1CCC(c2ccccc2)CC1	11	7	0	6	1	-2	/	/
Cc1ccc(N2C(=O)/C(=C/N3CCN(C(=O)c4ccco4)CC3)C(=O)NC2=S)cc1C	-10	6	-2	4	-2	17	/	/
CCC1(NS(=O)(=O)c2ccc(N)cc2)C(=O)N(C)C(=O)N(C)C1=O	3	3	1	/	1	/	/	/
CCCNS(=O)(=O)c1ccc(OCC(=O)N2CCN(Cc3ccc4c(c3)OCO4)CC2)c(C)c1	-11	2	4	0	-5	2	/	/
O=c1[nH]c(=S)n(-c2ccccc2)c(O)c1/C=N/N1CCCCC1c1cccnc1 (centres undefined)	-16	-5	7	11	9	30*	21	31*
O=c1[nH]c(=S)n(-c2ccc(Cl)cc2)c(O)c1C=Nc1ccc(N2CCOCC2)cc1	-18	5	53*	5	4	30*	-49	-33
O=C(COc1ccc(Cl)cc1)N1CCN(C2CCCC2)CC1	2	-1	-1	-1	-4	-1	/	/
CCc1ccc(N2C(=O)NC(=O)/C(=C/c3cccn3CCOc3ccc(C)cc3)C2=O)cc1	-14	-5	23	8	2	9	/	/
Cc1ccc(N2C(=O)NC(=O)/C(=C\c3cc(C)n(-c4sc5c(c4C#N)CCCC5)c3C)C2=O)cc1	-15	-3	18	1	-2	26*	36*	50*
CCN(CC)c1ccc(C=C2C(=O)N(C)C(=S)N(C)C2=O)o1	-23	-15	88*	12	22	93*	102*	112*
COC(=O)C1=C(c2cccc(OC)c2OC)C[C@@H]2CC[C@H]1N2C(=O)NCc1ccco1	-4	4	1	0	17	-2	/	/
CC(=O)Nc1ccccc1OP1(=O)COc2ccccc2OC1	1	7	0	0	-2	-1	/	/
C=CCn1c(=O)c(C=Nc2cccc([N+](=O)[O-])c2)c(O)n(CCCC)c1=O	-11	-2	4	7	5	113*	36*	47*
CN(C)C=C1C(=O)N(C2CCCCC2)C(=O)N(C2CCCCC2)C1=O	-7	7	47	0	2	29*	43*	58*
CN1C(=O)N(C)C(=O)C2(Cc3cc(NC(=O)c4ccc(F)cc4)ccc3N3CCCC32)C1=O (centres undefined)	-10	7	3	-4	0	30*	23	37*
C/C(=N\NC(=S)Nc1ccccc1)c1c(O)n(C)c(=O)n(C)c1=O	-12	3	-1	-4	-2	5	/	/
COc1ccc(N2C(=O)NC(=O)/C(=C\c3cn(C)c4ccccc34)C2=O)cc1	-475	-1	120*	3	523*	67*	68*	71*
CC(=O)c1c(O)n(C)c(=S)n(-c2ccccc2)c1=O	-40	5	1	7	2	45*	30*	40*
CC(C)(C)C(=O)Nc1ccc(S(=O)(=O)N2CC3CC(C2)c2cccc(=O)n2C3)cc1 (centres undefined)	1	1	0	2	6	-2	/	/
SMILES	RTF Ca sens inh	IDE act	CRFBP-R2 agonist	IDE cell inh	RTF Ca sens act	TPT1 inh	caTPT1 confirm	RNase T1 counter
COCCNC(=O)Cn1cc(/C=C2\C(=O)NC(=O)N(c3ccccc3F)C2=O)c2ccccc21	-8	-8	24	2	-1	27*	10	19
Cc1ccccc1N1C(=O)NC(=O)/C(=C\c2ccc3c(c2)CCCN3Cc2ccccc2)C1=O	-29	-1	58*	5	4	61*	154*	145*
CCc1ccc(-n2c(O)c(/C=N/N3CCCCC3c3cccnc3)c(=O)[nH]c2=O)cc1 (centres undefined)	0	2	-1	-2	0	1	/	/
Clc1ccc2[nH]c3c(c2c1)CCNC3	0	5	3	1	0	0	/	/
Cc1cc(/C=C2\C(=O)NC(=O)N(c3cccc(Br)c3)C2=O)c(C)n1C	-4	1	97*	0	12	-1	/	/
Cc1c(C)c2ccc(OCC(=O)N3C[C@H]4C[C@@H](C3)c3cccc(=O)n3C4)cc2oc1=O	-15	0	-4	3	-1	1	/	/
CC(C)C[C@H]1C(=O)N2CCCC2[C@]2(O)O[C@](NC(=O)[C@@H]3C=C4c5cccc6[nH]cc(c56)CC4N(C)C3)(C(C)C)C(=O)N12 (some centres undefined)	-56	1	42	2	31*	-5	/	/
O=c1[nH]c(=O)n(Cc2ccco2)c(O)c1/C=N/N1CCCCC1	5	-4	2	0	3	24*	29*	40*
Cn1c(O)c(/C=N/c2ncccn2)c(=O)n(C)c1=O	-16	-9	0	1	14	6	/	/
CCn1c(O)c(C=NCCN2CCOCC2)c(=O)n(CC)c1=S	-6	-6	-1	9	10	38*	19	27*
O=c1[nH]c(=O)n(-c2cccc(F)c2)c(O)c1/C=C1\C=Nc2ccccc21	-13	-8	49	2	2	37*	-57	-39
CN(C)c1ccc(/C=C2/C(=O)NC(=O)N(Cc3ccco3)C2=O)cc1	-8	-3	0	5	-2	26*	18	26*
CN1C(=O)C(=Cc2ccc(N3CCCCC3)o2)C(=O)N(C)C1=S	-7	-11	133*	9	14	85*	105*	111*
S=C1NC2(CCCCC2)NC12CCCCC2	-10	0	0	5	-4	0	/	/
O=c1c2ccccc2nc(/C=C/c2ccc(O)cc2)n1-c1cccc(O)c1	5	-148	1	83*	1	14	/	/
